{"source": "PubChem BioAssay AID2102", "about": "(Southern Research Specialized Biocontainment Screening …, 2009)", "note": "Screen size: about 1,100 compounds; about 210 (19%) were called active. The rule behind the calls is not given here. A selection follows. Results with a measured potency or affinity are listed apart.", "data": [{"assay": "host cell cytotoxicity, dose response, cytotoxicity control for SV40 T antigen inhibitor project, selected hits (AID 2102);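 note: cells exposed to compounds for 72 hours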", "conditions": "Host cell viability cytotoxicity counter-screen; series mostly up to 50 µM", "values": [{"smiles": "Cc1cc(C)n(CCc2nc(-c3ccco3)cs2)n1", "outcome": "inactive"}, {"smiles": "Nc1ccc(-c2nc3c(Cl)c(N)ccc3[nH]2)cc1", "outcome": "inactive"}, {"smiles": "Nc1ccc2nc(CCCCCCc3nc4ccc(N)cc4[nH]3)[nH]c2c1", "outcome": "inactive"}, {"smiles": "CC(C)C(C(=O)O)N1C(=O)/C(=C/C=C/c2ccco2)SC1=S", "note": "(configuration not stated)", "outcome": "inactive"}, {"smiles": "O=C1NC(=NCc2ccccc2)S/C1=C/c1ccc(O)cc1", "outcome": "inactive"}, {"smiles": "C/C(=N/NC(=O)CSc1nc2ccccc2n1C)c1ccc(O)cc1", "outcome": "inactive"}, {"smiles": "COc1ccc(NC2CCCN(C(=O)CCCn3cncn3)C2)cc1", "note": "(configuration not stated)", "outcome": "inactive"}, {"smiles": "O=C1NC(=O)/C(=C/c2ccc(O)cc2)S1", "outcome": "inactive"}, {"smiles": "O=C(O)Cc1c[nH]c2cccc(O)c12", "outcome": "inactive"}, {"smiles": "O=C(CCc1ccc(O)c(O)c1)N/N=C/c1cc2c(cc1[N+](=O)[O-])OCO2", "outcome": "inactive"}, {"smiles": "COc1ccc(CC(=O)N/N=C(\\C)CC(=O)Nc2ccc(N(C)C)cc2)cc1OC", "outcome": "inactive"}, {"smiles": "COc1ccc(/C=N/NC(=O)CCc2n[nH]c(=O)[nH]c2=O)cc1O", "outcome": "inactive"}, {"smiles": "COc1cc(/C=C2\\C(=O)NN(c3ccccc3)C2=O)ccc1OCC(N)=O", "outcome": "inactive"}, {"smiles": "O=S1(=O)N=C(Nc2ccc(O)cc2)c2ccccc21", "outcome": "inactive"}, {"smiles": "Cc1nnc(Nc2ccc(O)cc2)[nH]c1=O", "outcome": "inactive"}, {"smiles": "CCOc1cc(/C=N/NC(=O)CCc2n[nH]c(=O)[nH]c2=O)ccc1O", "outcome": "inactive"}, {"smiles": "C=CCn1c(SCC(=O)c2ccc(O)c(O)c2)nnc1-c1cccnc1", "outcome": "inactive"}, {"smiles": "CCOC(=O)CNc1c(-c2ccc(O)cc2)nc2ccccn12", "outcome": "inactive"}, {"smiles": "O=C(Nc1cccc(N2C(=O)C=CC2=O)c1)c1cccs1", "outcome": "inactive"}, {"smiles": "COc1cc(/C=N/N=C(\\N)c2nonc2N)ccc1O", "outcome": "inactive"}, {"smiles": "COc1cc(C=C2C(=O)c3ccccc3C2=O)ccc1O", "outcome": "inactive"}, {"smiles": "COc1cc(-c2cc(=O)c3c(O)c(OC)c(OC)c(O)c3o2)ccc1O", "outcome": "inactive"}, {"smiles": "O=C(CC(=O)N/N=C/c1ccc(O)cc1)N/N=C/c1ccc(O)cc1", "outcome": "inactive"}, {"smiles": "O=C(N/N=C/c1ccc(O)c(O)c1)N/N=C/c1ccc(O)c(O)c1", "outcome": "inactive"}, {"smiles": "Oc1ccc(Nc2nc(Cl)nc(NCc3ccco3)n2)cc1", "outcome": "inactive"}, {"smiles": "CCOc1cc(-c2ccc(N)c(OCC)c2)ccc1N", "outcome": "inactive"}, {"smiles": "Nc1cc(C(=O)O)ccc1Nc1ccccc1", "outcome": "inactive"}, {"smiles": "Oc1ccc(-c2cn3c(n2)SCC3)cc1O", "outcome": "inactive"}, {"smiles": "COc1cc(/C=C/C(=O)OCC(=O)Nc2ccc(S(N)(=O)=O)cc2)ccc1O", "outcome": "inactive"}, {"smiles": "Nc1ccc2nc(CCCO)[nH]c2c1", "outcome": "inactive"}, {"smiles": "COc1cc(C=C(C(C)=O)C(C)=O)ccc1O", "outcome": "inactive"}, {"smiles": "COc1cc(/C=N/NC(=O)c2cccc([N+](=O)[O-])c2)ccc1O", "outcome": "inactive"}, {"smiles": "O=c1ccc2cc(O)c(O)cc2o1", "outcome": "inactive"}, {"smiles": "O=C(Nc1ccc(O)cc1)/C(=C\\c1ccncc1)NC(=O)c1ccccc1", "outcome": "inactive"}, {"smiles": "Cc1nnc(N/N=C/c2c(O)n(-c3cccc(C(F)(F)F)c3)c(=O)c3ccccc23)[nH]c1=O", "outcome": "inactive"}, {"smiles": "COc1ccc(-c2cc(=O)oc3c(O)c(O)ccc23)cc1", "outcome": "inactive"}, {"smiles": "O=C1CCCC/C1=C\\Nc1ccc(O)cc1", "outcome": "inactive"}, {"smiles": "O=c1cc(CN2CCN(Cc3ccccc3)CC2)c2ccc(O)c(O)c2o1", "outcome": "inactive"}, {"smiles": "Oc1cnn(-c2ccccc2)c1", "outcome": "inactive"}, {"smiles": "Nc1cc(CN2C(=O)c3ccccc3C2=O)cc(Cl)c1O", "outcome": "inactive"}, {"smiles": "COc1cc(/C=N/Nc2ccnc(=O)[nH]2)ccc1O", "outcome": "inactive"}, {"smiles": "COc1ccc(NC2CCCN(C(=O)c3ccc(OC)cc3OC)C2)cc1", "note": "(configuration not stated)", "outcome": "inactive"}, {"smiles": "COc1ccc(NC2CCCN(C(=O)CCn3cccn3)C2)cc1", "note": "(configuration not stated)", "outcome": "inactive"}, {"smiles": "COc1cc(/C=N/NC(=O)c2c(-c3ccccc3)noc2C)ccc1O", "outcome": "inactive"}, {"smiles": "C/C(CC(=O)Nc1ccc2ccccc2c1)=N\\NC(=O)c1ccc(O)c(O)c1", "outcome": "inactive"}, {"smiles": "O=C(Nc1ccc(O)cc1)C1CC=CCC1", "note": "(configuration not stated)", "outcome": "inactive"}, {"smiles": "CC(C)C(=O)c1ccc(O)c(O)c1", "outcome": "inactive"}, {"smiles": "Cc1ccc(S(=O)(=O)N2CCN(CC(=O)N/N=C\\c3ccc(O)c(O)c3)CC2)cc1", "outcome": "inactive"}, {"smiles": "CCCSc1nc(O)c(C(c2ccc(OC)c(O)c2)c2c(O)nc(SCCC)n(C)c2=O)c(=O)n1C", "outcome": "inactive"}, {"smiles": "COc1cc(Cn2nnc3ccccc32)ccc1O", "outcome": "inactive"}, {"smiles": "Cc1ccc2c(c1C)NC(C(=O)O)C1CC=CC21", "note": "(configuration not stated)", "outcome": "inactive"}, {"smiles": "CC(/C=N/n1c(-c2n[nH]c3c2CCC3)n[nH]c1=S)=C\\c1ccco1", "outcome": "inactive"}, {"smiles": "Nc1nc(-c2cccs2)c(NC(=O)c2ccccc2)s1", "outcome": "inactive"}, {"smiles": "O=C1CNC(=S)N1CCc1ccc(O)c(O)c1", "outcome": "inactive"}, {"smiles": "N#CC1=C2SCN(Cc3ccco3)CN2C(=O)CC1c1ccc(Cl)cc1", "note": "(configuration not stated)", "outcome": "inactive"}, {"smiles": "O=C(N/N=C/c1ccc(O)c(O)c1)c1cc(-c2ccccc2)nc2ccccc12", "outcome": "inactive"}, {"smiles": "O=C(CSc1nc2ccccc2o1)N/N=C/c1ccc(O)c(O)c1", "outcome": "inactive"}, {"smiles": "Cc1cc(SCC(=O)N/N=C/c2ccc(O)c(O)c2)nc2ccccc12", "outcome": "inactive"}, {"smiles": "CCn1c(/C=C/c2ccc(O)c(O)c2)nc2ccccc2c1=O", "outcome": "inactive"}, {"smiles": "O=C1ON=C(c2ccccc2)/C1=C/c1ccc(O)c(O)c1", "outcome": "inactive"}, {"smiles": "O=C1C=CC(=O)N1c1ccc(O)cc1", "outcome": "inactive"}, {"smiles": "Cc1nc(Cl)cc(N/N=C/c2ccc(O)cc2)n1", "outcome": "inactive"}, {"smiles": "CCOc1ccc(N2Nc3n[nH]c(N)c3N2)cc1", "outcome": "inactive"}, {"smiles": "Cc1c(NC(=O)CN2CCN(c3ccc(O)cc3)CC2)c(=O)n(-c2ccccc2)n1C", "outcome": "inactive"}, {"smiles": "O=C1CC(N2CCN(c3ccc(O)cc3)CC2)C(=O)N1Cc1cccs1", "note": "(configuration not stated)", "outcome": "inactive"}, {"smiles": "Cc1nc2ccc(N=NN(C)C)cc2[nH]1", "outcome": "inactive"}, {"smiles": "O=C(Cn1c(=O)oc2ccccc21)Nc1n[nH]c(=S)s1", "outcome": "inactive"}, {"smiles": "Cc1cc(C)c2c(CCl)cc(=O)oc2c1", "outcome": "inactive"}, {"smiles": "CCSS(=O)(=O)c1cccc2cccnc12", "outcome": "inactive"}, {"smiles": "O=C1/C(=C/c2ccncc2)SC(=S)N1Nc1ccccc1", "outcome": "inactive"}, {"smiles": "CCc1cc2c(Nc3ccc(O)cc3)nc(C)nc2s1", "outcome": "inactive"}, {"smiles": "O=C(c1ccc2ncsc2c1)N1CCN(c2ccc(O)cc2)CC1", "outcome": "inactive"}, {"smiles": "CCOC(=O)N1CCN(c2ccc(O)cc2)CC1", "outcome": "inactive"}, {"smiles": "O=C(C1CC1)N1CCN(c2ccc(O)cc2)CC1", "outcome": "inactive"}, {"smiles": "COc1ccc(N2CCN(C(=O)CN(c3ccccc3)S(C)(=O)=O)CC2)cc1", "outcome": "inactive"}, {"smiles": "O=C(CCC(=O)N1CCN(c2ccc(O)cc2)CC1)c1cccs1", "outcome": "inactive"}, {"smiles": "Cc1cc(NC(=O)CN2CCN(c3ccc(O)cc3)CC2)no1", "outcome": "inactive"}]}]}
